SMILES strings stand for the structures. Calls of active or inactive are those of the source. Rule for the calls: active = hit-call score of the fitted dose curve at least 0.9, where 1 is the maximum; inactive = score below 0.9.

Read-out in this assay: ABC Transporter (ABCC3), ABCC3 (gene 8714)
Briefly: LTEA_HepaRG_ABCC3: Life Technologies and Expression Analysis (LTEA) Assay for ABC Transporter (ABCC3) using HepaRG (AID 2283462). To be noted: mRNA level, 48 h; actives raise or lower the signal. The method, then:
LTEA_HepaRG is a cell based, multiplexed-readout assay that uses HepaRG, a human liver cell line, with measurements taken at 48 hours after chemical dosing on a 96-well plate.LTEA_HepaRG_ABCC3 is one of 102 assay component(s) measured in the LTEA HepaRG cell culture assay. It is a marker of NR mediated transport.Data from the assay component LTEA_HepaRG_ABCC3 was analyzed into 1 endpoint. This assay endpoint, LTEA_HepaRG_ABCC3, was analyzed with bidirectional fitting relative to DMSO as the negative control and baseline of activity. Using a type of inducible reporter, measures of mRNA induction for gain or loss-of-signal activity can be used to understand regulation of transcription factor activity. To generalize the intended target to other relatable targets, this assay endpoint is annotated to the transporter intended target family, where the subfamily is ABC transporter.
A total of 1060 chemcials from the ToxCast library were tested in eight-point concentration-response experiments. Cell culture and cytotoxicity assays were conducted at Thermo Fisher Scientific's Custom Services facility (Madison, WI). A single lot of human HepaRG cells (Thermo Fisher Scientific, Frederick, MD) was used for the cell culture experiments. 96-well format collagen type I coated plates of human HepaRG cells were prepared using established methods. Briefly, cryopreserved HepaRG cells were thawed, plated at a density of approximately 100,000 cells/well in HepaRG Thaw, Plate, and General Purpose media (HPRG770, Thermo Fisher Scientific), and incubated for 48 hours. 0.5% DMSO was selected as vehicle control to balance the requisite need of DMSO in HepaRG cultures to maintain differentiation (for example, baseline metabolism, proportions of hepatocytes vs. cholangiocytes), while enabling further hepatic receptor pathway activation (for example, PXR and CAR) in response to chemical exposure. 48 hours after plating, the culture medium was replaced with HepaRG Serum-Free Incudtion Media. Cells were exposed to each test chemical in duplicate and maintained in CO2 incubators for another 48 hours. Chemical plates were thawed to room temperature and 200x concentrations of treatment groups were prepared. 8-point conentration-reponse curves were made with the highest exposure at 100 uM, followed by half-log dilutions, all in 0.5% DMSO. Each test plate contained variouse controls, induction positive controls (1mM phenobarbital), cytotoxicity positive controls ([…] aflatoxin B1), vehicle controls (0.5% DMSO), and total lysis controls (0.5% DMSO). Cell morphology images were taken using an Essen IncuCyte FLR automated microscope, with six 96-well plates imaged in about 24 minutes. Images were captured and exported and JPEG files. Spent culture media was transfered to black-well plates for the LDH assay, and remaining media was sorted at -80 C for later use. Cells were treated with RLT buffer and frozen until shipped for gene expression analysis. Total RNA was isolated from the cell suspension in 75 uL of Buffer RLT (Qiagen, Germantown, MD 20874) by Quintiles/Expression Analysis (Durham, NC) using a custom isolation procedure. Total RNA from each plate well was transferred to a preamplification plate. Fluidigm's 96.96 Dynamic ArrayTM (Fluidigm, Amsterdam, the Netherlands) technology was used for gene expression analyses by quantitative reverse transcription polymerase chain reaction (qRT-PCR, performed by Quintiles/Expression Analysis, Durham, NC)89. Standard TaqManTM Assays (Applied Biosystems/ThermoFisher Scientific, Foster City, CA) were used to assess the expression of 93 genes selected based on their selectivity and sensitivity to important hepatic receptors known to be modulated by environmental chemicals; importance in human hepatocyte functionality; and hepatotoxicity. […]
Consider `O=[N+]([O-])c1ccc(O)c([N+](=O)[O-])c1`, for which the AC50 is 12.4 µM (active).

Turning to `CC(C)(c1ccccc1)c1ccc(O)c(C(C)(C)c2ccccc2)c1`, the compound was classed as inactive.

As for `CC(C)(OO)c1ccccc1`, the compound was called inactive.

With `NC(=O)O`, the result was inactive.

With `O=C1C2(Cl)C3(Cl)C4(Cl)C(Cl)(Cl)C5(Cl)C3(Cl)C1(Cl)C5(Cl)C24Cl` (stereo not given), the AC50 is 92.7 µM (active).

Take `CC(C)(C)CC(C)(C)c1ccc(O)cc1`: the outcome was inactive.

On to `O=C(O)C(Cl)(Cl)Cl`, for which the compound was called inactive.

Turning to `C[C@]12CCC(=O)C[C@@H]1CC[C@@H]1[C@@H]2CC[C@]2(C)[C@@H](O)CC[C@@H]12`, the result was inactive.

As for `C=CC(=O)OCCCCCC(C)C`, the compound was called inactive.

As to `O=C(O)C(F)(F)C(F)(F)C(F)(F)C(F)(F)C(F)(F)C(F)(F)C(F)(F)C(F)(F)C(F)(F)C(F)(F)F`, the compound was called inactive.

As for `CCCCCCCCc1ccc(O)cc1`, the compound was called inactive.

Take `CC(=O)[O][Hg][c]1ccccc1`: the AC50 was 13 µM (active).

For `O=c1[nH]c(=O)[nH]c(=O)[nH]1`, the compound was called inactive.

Regarding `Cc1ccccc1N`, the compound was called inactive.

Consider `Oc1cccc2cccnc12`, for which the compound was called inactive.

As to `Cn1sc(Cl)cc1=O`, the outcome was inactive.

As to `CC12CC1(C)C(=O)N(c1cc(Cl)cc(Cl)c1)C2=O` (stereo not given), the call was inactive.

As for `C[C@@H]1C[C@@H]([C@H](O)CC2CC(=O)NC(=O)C2)C(=O)[C@@H](C)C1`, the AC50 is 0.921 µM (active).

Turning to `O=C(Nc1ccc2[nH]ccc2c1)c1cc2cc(F)ccc2n1Cc1cccc(F)c1`, the call was inactive.

As to `CCN1CCC2(CC1)COc1cc3c(cc12)N(C(=O)c1ccc(-c2ccc(-c4nnc(C)o4)cc2C)cc1)CC3`, the AC50 is 71.6 µM (active).

Regarding `COc1cc(-c2ccc(N)c(OC)c2)ccc1N`, the compound was classed as inactive.

Consider `C=C(C)C(=O)[O][Sn]([CH2]CCC)([CH2]CCC)[CH2]CCC`, for which the AC50 was 3.06 µM (active).

On to `ClC1(Cl)C2(Cl)C3(Cl)C4(Cl)C(Cl)(Cl)C5(Cl)C3(Cl)C1(Cl)C5(Cl)C24Cl` (stereo not given), for which the compound was classed as inactive.

With `CCC(=O)C(CC(C)N(C)C)(c1ccccc1)c1ccccc1` (stereo not given), the AC50 is 36.2 µM (active).

In the case of `CCOP(=S)(OCC)Oc1nc(Cl)c(Cl)cc1Cl`, the compound was classed as inactive.

For the compound `CCOP(=S)(OCC)SCSP(=S)(OCC)OCC`, the compound was classed as inactive.

Take `CCC(C)(C)c1ccc(O)c(C(C)(C)CC)c1`: the call was inactive.

For `ClCC(Cl)CCl`, the result was inactive.

Take `O=C(O)C(F)(F)C(F)(F)C(F)(F)C(F)(F)C(F)(F)C(F)(F)F`: the call was inactive.

Regarding `CN(C)N=O`, the call was inactive.

Usually AC50 stands for the midpoint of the concentration-response curve, whichever way the signal moves.

Values taken from PubChem BioAssay (EPA / NIEHS).
